Reference: ChEMBL document CHEMBL2218924, “A broad activity screen in support of a chemogenomic map for kinase signalling research and drug discovery” (Biochem J, 2013)

How the values were obtained:
[1] = target: Death-associated protein kinase 1 (Homo sapiens) (UniProt P53355); conditions: at 10 µM
[2] = target: Death-associated protein kinase 2 (Homo sapiens) (UniProt Q9UIK4); conditions: at 1 µM
[3] = target: Death-associated protein kinase 2 (Homo sapiens) (UniProt Q9UIK4); conditions: at 10 µM
[4] = target: T1, Serine/threonine-protein kinase DCLK2 (Homo sapiens) (UniProt Q8N568); conditions: at 1 µM
T1 sequence (whole entry): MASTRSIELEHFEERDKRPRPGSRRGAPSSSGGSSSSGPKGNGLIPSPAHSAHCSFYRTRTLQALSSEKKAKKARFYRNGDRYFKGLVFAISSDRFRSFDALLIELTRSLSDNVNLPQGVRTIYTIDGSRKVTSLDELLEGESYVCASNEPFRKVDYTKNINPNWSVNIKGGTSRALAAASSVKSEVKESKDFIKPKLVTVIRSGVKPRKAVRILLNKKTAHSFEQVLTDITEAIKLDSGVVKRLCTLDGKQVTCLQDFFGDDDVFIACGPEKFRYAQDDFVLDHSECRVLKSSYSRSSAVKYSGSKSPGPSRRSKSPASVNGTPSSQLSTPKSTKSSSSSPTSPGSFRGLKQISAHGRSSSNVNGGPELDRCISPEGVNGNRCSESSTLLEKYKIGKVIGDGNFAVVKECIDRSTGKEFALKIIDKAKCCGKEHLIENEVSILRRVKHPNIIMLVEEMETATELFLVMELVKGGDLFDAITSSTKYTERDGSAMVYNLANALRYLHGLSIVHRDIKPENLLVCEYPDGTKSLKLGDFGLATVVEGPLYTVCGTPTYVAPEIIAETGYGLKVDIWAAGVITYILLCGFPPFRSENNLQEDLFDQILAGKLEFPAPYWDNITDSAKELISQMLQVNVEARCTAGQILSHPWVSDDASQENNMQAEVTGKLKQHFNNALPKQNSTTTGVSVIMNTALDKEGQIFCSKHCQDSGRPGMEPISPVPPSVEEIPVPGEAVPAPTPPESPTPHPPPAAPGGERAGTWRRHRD

[5] = target: T1, Serine/threonine-protein kinase DCLK2 (Homo sapiens); conditions: at 10 µM
[6] = target: T2, Discoidin domain-containing receptor 2 (Homo sapiens) (UniProt Q16832); conditions: at 1 µM
T2 sequence (whole entry): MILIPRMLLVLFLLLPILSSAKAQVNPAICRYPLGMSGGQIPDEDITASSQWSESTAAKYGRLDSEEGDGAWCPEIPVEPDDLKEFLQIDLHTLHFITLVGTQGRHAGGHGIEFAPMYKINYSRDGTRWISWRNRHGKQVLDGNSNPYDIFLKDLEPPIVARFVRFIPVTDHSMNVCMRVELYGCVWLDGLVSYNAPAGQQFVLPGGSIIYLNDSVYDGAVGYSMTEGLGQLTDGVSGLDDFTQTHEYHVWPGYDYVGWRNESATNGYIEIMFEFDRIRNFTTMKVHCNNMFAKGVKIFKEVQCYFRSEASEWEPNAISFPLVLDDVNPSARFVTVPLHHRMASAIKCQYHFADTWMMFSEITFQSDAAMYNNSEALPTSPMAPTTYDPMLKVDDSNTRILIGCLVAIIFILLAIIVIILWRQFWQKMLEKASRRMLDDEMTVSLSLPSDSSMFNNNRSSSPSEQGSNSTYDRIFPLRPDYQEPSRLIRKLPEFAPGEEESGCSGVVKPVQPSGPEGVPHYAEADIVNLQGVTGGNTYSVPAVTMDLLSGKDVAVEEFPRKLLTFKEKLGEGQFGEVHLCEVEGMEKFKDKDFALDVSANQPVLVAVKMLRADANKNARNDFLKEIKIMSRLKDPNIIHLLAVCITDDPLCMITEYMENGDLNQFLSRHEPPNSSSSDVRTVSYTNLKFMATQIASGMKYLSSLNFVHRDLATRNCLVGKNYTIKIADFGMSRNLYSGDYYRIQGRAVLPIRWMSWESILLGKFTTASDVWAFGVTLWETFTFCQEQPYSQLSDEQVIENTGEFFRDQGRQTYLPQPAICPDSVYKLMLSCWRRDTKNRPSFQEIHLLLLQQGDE

[7] = target: T2, Discoidin domain-containing receptor 2 (Homo sapiens); conditions: at 10 µM
[8] = target: T3, Myotonin-protein kinase (Homo sapiens) (UniProt Q09013); conditions: at 1 µM
T3 sequence (whole entry): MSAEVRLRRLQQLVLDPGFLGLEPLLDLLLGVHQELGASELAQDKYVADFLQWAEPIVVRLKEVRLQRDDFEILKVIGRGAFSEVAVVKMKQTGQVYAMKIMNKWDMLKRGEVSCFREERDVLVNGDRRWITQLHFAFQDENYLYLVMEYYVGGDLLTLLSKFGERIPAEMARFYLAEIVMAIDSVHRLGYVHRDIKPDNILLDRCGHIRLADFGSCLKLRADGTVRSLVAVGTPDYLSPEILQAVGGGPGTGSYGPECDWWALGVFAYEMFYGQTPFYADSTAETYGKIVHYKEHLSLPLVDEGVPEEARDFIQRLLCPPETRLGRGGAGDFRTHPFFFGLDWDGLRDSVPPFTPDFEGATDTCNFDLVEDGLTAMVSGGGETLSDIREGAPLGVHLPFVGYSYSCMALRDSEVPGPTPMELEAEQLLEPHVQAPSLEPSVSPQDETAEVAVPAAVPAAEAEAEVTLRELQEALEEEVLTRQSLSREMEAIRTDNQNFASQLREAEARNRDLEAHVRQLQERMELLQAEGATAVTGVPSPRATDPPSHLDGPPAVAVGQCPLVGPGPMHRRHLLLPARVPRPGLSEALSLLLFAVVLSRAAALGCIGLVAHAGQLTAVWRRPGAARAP

[9] = target: T3, Myotonin-protein kinase (Homo sapiens); conditions: at 10 µM
[10] = target: T4, Serine/threonine-protein kinase 17A (Homo sapiens) (UniProt Q9UEE5); conditions: at 1 µM
T4 sequence (whole entry): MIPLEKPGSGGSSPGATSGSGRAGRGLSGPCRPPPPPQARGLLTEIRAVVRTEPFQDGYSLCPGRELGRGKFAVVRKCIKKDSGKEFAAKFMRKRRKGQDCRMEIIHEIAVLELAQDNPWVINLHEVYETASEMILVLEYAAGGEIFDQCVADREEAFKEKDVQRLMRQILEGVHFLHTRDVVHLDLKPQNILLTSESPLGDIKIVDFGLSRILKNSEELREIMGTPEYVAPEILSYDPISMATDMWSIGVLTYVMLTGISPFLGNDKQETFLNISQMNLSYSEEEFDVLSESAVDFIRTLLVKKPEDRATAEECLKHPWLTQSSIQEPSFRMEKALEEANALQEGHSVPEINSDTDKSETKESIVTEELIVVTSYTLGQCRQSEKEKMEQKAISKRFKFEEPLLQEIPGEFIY

[11] = target: T4, Serine/threonine-protein kinase 17A (Homo sapiens); conditions: at 10 µM
[12] = target: T5, Dual specificity tyrosine-phosphorylation-regulated kinase 2 (Homo sapiens) (UniProt Q92630); conditions: at 1 µM
T5 sequence (whole entry): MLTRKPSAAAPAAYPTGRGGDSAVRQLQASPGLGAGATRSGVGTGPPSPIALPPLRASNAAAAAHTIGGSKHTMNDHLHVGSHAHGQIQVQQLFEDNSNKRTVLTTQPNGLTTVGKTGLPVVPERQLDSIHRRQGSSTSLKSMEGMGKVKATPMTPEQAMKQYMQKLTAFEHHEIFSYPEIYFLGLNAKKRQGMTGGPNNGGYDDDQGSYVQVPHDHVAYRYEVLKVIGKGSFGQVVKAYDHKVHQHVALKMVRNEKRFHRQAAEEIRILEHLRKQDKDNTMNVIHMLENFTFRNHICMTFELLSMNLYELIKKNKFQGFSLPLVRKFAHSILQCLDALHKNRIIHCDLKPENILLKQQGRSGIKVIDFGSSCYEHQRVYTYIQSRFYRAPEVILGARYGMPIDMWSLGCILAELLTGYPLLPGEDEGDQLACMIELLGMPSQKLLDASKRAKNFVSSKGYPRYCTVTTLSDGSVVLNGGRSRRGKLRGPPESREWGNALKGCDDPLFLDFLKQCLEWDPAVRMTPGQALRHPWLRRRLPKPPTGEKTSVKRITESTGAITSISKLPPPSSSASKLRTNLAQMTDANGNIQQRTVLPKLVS

[13] = target: T5, Dual specificity tyrosine-phosphorylation-regulated kinase 2 (Homo sapiens); conditions: at 10 µM
[14] = target: Epidermal growth factor receptor (Homo sapiens) (UniProt P00533); conditions: at 1 µM
Epidermal growth factor receptor (Homo sapiens), sequence (P00533 whole entry): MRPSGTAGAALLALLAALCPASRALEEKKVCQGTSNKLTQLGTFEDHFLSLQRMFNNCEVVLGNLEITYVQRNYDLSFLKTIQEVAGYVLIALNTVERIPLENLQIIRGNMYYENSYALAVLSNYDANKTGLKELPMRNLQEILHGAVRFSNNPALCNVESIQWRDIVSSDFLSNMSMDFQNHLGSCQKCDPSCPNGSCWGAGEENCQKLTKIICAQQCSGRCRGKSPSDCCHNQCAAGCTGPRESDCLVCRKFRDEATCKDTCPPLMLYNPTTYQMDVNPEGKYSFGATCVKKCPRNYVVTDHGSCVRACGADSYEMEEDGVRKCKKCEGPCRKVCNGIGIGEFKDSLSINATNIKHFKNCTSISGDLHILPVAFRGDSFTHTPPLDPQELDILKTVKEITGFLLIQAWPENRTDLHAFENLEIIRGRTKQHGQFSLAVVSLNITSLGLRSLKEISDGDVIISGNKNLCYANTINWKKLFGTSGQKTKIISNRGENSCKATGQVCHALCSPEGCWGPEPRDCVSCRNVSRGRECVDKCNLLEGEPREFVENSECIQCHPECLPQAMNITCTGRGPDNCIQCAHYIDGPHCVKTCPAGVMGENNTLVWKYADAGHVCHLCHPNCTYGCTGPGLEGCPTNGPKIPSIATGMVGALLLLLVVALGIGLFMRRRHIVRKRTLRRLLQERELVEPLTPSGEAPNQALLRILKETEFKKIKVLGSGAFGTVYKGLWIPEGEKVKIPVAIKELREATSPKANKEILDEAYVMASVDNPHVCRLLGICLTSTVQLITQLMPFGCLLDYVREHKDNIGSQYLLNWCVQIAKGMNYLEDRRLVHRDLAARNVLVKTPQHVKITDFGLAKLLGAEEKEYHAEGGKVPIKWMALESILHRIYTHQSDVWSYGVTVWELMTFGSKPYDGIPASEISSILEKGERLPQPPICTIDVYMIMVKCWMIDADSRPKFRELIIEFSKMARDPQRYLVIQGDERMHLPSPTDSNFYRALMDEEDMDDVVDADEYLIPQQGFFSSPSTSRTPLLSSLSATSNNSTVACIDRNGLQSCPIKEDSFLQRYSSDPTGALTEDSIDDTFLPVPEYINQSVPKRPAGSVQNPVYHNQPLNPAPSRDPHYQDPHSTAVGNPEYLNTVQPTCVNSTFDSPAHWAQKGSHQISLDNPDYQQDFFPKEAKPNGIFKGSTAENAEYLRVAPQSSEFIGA

[15] = target: Epidermal growth factor receptor (Homo sapiens) (UniProt P00533); conditions: at 10 µM
[16] = target: T6, Ephrin type-A receptor 1 (Homo sapiens) (UniProt P21709); conditions: at 1 µM
T6 sequence (whole entry): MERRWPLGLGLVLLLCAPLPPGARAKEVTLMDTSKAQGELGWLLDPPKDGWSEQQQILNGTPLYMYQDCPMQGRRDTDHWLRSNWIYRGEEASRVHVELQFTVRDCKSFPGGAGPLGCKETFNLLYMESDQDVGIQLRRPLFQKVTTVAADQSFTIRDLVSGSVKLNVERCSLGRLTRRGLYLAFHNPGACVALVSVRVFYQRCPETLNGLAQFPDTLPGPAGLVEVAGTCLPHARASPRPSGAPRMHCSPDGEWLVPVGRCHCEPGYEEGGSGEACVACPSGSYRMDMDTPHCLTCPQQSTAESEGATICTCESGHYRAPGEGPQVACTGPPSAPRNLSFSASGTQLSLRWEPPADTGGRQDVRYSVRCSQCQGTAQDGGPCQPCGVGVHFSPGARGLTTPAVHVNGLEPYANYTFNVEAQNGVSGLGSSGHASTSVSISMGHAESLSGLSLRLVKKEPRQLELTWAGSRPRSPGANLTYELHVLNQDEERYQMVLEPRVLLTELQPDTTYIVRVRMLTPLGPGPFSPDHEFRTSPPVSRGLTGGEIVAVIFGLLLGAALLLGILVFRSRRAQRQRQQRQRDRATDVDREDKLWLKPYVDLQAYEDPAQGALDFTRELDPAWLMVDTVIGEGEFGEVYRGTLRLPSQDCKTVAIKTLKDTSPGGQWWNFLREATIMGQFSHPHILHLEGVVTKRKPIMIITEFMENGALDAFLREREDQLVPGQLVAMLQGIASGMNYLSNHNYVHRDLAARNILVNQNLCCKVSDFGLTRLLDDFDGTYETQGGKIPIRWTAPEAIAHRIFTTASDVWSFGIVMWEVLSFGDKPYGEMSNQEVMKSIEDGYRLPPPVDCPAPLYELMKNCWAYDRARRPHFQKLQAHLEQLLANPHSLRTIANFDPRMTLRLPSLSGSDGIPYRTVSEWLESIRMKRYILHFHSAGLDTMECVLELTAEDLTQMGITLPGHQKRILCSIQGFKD

[17] = target: T6, Ephrin type-A receptor 1 (Homo sapiens); conditions: at 10 µM
[18] = target: Ephrin type-A receptor 2 (Homo sapiens) (UniProt P29317); conditions: at 1 µM
Ephrin type-A receptor 2 (Homo sapiens), sequence (P29317 whole entry): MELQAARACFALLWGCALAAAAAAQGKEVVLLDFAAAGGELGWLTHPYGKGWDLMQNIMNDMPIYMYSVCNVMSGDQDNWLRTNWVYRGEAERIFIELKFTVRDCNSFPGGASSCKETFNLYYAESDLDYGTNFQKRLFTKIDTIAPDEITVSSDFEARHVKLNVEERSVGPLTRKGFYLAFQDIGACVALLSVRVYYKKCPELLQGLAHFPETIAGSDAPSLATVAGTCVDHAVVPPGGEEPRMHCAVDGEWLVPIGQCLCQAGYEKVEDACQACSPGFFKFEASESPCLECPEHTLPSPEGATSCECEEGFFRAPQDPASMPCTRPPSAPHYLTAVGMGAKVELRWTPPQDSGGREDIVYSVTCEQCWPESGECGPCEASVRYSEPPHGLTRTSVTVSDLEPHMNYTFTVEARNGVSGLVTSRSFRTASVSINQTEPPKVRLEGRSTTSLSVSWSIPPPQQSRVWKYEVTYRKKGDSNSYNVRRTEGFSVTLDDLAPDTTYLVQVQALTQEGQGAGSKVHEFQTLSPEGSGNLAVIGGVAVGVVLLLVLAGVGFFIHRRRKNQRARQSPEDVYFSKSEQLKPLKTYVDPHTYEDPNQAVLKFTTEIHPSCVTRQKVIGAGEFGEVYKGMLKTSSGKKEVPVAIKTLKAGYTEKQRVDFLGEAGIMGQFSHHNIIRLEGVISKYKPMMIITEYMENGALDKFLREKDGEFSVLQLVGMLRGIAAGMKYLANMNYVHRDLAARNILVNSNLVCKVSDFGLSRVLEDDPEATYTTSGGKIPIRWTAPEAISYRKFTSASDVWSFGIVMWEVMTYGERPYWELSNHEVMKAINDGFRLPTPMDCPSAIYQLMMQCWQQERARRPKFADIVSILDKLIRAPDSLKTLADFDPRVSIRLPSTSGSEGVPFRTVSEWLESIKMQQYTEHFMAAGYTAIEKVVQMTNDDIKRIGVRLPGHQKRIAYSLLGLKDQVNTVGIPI

[19] = target: Ephrin type-A receptor 2 (Homo sapiens) (UniProt P29317); conditions: at 10 µM
[20] = target: T7, Ephrin type-A receptor 3 (Homo sapiens) (UniProt P29320); conditions: at 1 µM
T7 sequence (whole entry): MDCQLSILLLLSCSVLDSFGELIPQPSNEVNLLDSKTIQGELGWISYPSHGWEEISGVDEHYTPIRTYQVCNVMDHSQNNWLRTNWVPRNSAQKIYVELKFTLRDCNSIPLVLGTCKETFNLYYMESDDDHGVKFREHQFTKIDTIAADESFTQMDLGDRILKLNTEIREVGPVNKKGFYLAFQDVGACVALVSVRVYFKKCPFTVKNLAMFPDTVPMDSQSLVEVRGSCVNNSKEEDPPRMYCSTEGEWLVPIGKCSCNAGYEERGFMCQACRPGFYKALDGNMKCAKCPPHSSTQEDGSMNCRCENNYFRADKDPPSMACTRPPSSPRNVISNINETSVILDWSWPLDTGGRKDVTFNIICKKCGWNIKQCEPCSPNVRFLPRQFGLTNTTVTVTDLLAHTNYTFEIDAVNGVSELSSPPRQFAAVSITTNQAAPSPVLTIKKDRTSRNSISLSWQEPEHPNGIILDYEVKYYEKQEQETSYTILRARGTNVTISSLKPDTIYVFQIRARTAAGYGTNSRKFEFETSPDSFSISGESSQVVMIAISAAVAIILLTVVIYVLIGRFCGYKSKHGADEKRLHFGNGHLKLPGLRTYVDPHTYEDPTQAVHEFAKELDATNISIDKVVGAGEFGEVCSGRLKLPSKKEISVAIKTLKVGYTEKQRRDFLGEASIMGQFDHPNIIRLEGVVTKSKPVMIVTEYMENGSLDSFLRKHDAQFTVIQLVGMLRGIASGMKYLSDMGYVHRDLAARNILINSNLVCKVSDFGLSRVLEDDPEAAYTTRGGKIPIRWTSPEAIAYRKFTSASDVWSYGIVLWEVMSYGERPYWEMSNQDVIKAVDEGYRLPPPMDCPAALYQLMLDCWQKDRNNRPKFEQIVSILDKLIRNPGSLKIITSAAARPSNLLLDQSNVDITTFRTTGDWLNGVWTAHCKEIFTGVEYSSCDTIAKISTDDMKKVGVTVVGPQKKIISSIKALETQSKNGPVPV

Death-associated protein kinase 2 (Homo sapiens), sequence (Q9UIK4 whole entry, looked up): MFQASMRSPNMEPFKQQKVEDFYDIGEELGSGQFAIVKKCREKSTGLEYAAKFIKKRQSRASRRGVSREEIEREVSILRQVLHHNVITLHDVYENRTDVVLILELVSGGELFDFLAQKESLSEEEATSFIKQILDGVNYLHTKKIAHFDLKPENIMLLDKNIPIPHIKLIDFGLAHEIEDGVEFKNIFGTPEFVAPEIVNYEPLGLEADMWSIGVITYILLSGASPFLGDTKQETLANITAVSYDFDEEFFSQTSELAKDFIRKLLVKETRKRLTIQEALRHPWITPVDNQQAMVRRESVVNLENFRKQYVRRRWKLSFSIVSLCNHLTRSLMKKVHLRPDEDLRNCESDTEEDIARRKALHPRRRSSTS
Death-associated protein kinase 1 (Homo sapiens), sequence (P53355 whole entry, looked up): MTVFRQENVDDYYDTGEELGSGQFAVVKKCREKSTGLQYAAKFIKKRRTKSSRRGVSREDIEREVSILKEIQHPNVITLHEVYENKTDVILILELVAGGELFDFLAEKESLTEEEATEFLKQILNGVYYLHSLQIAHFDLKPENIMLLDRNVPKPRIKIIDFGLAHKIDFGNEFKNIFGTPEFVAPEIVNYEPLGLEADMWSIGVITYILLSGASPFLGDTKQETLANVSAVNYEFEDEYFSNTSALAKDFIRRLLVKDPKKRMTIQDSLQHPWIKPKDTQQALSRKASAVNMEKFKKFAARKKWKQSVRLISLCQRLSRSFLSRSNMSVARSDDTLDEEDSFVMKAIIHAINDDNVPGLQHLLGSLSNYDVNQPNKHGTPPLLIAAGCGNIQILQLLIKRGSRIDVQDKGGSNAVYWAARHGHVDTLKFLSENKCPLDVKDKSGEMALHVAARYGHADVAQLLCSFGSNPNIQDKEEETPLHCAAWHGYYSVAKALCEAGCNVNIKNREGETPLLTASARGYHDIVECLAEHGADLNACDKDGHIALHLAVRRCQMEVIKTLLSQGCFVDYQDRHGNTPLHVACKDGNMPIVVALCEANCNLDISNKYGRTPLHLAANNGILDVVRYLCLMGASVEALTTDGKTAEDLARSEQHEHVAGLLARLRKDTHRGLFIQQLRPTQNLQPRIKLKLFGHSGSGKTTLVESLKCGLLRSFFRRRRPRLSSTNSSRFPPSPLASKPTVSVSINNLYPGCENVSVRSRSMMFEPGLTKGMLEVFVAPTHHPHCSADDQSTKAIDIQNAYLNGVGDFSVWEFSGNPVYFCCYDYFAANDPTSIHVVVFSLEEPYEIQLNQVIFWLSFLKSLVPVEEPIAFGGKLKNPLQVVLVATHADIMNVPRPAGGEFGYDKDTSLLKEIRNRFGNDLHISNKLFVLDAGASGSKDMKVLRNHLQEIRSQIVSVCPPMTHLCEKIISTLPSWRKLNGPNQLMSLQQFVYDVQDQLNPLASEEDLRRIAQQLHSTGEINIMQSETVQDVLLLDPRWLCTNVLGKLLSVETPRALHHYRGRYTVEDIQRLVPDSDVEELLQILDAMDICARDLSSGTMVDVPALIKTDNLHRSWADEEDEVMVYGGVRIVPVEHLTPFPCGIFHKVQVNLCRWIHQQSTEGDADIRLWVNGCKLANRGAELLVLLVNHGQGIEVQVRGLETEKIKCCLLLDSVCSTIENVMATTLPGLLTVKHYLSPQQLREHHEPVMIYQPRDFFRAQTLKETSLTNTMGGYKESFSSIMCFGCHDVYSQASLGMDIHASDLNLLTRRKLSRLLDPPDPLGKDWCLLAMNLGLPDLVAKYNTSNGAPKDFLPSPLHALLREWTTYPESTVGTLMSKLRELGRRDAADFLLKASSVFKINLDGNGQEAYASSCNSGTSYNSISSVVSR

| SMILES | residual activity [1] | residual activity [2] | residual activity [3] | residual activity [4] | residual activity [5] | residual activity [6] | residual activity [7] | residual activity [8] | residual activity [9] | residual activity [10] | residual activity [11] | residual activity [12] | residual activity [13] | residual activity [14] | residual activity [15] | residual activity [16] | residual activity [17] | residual activity [18] | residual activity [19] | residual activity [20] |
| --- | --- | --- | --- | --- | --- | --- | --- | --- | --- | --- | --- | --- | --- | --- | --- | --- | --- | --- | --- | --- |
| O=C1NC(=O)/C(=C\c2ccc3nccnc3c2)S1 | 78% | 68% | 27% | 73% | 71% | 109% | 101% | 114% | 122% | 63% | 19% | 7% | -4% | 100% | 113% | 95% | 90% | 100% | 111% | 91% |
| COc1ccc(S(=O)(=O)N(CCO)c2ccccc2CN(C)C/C=C/c2ccc(Cl)cc2)cc1 | 65% | 100% | 87% | 91% | 107% | 97% | 97% | 99% | 89% | 95% | 87% | 100% | 91% | – | – | 97% | 76% | 96% | 86% | 97% |
| COc1ccc(C(=O)Nc2sc3c(c2C(N)=O)CCCC3)cc1OC | 86% | 90% | 105% | 86% | 61% | 101% | 98% | 113% | 127% | 125% | 111% | 98% | 90% | – | – | 92% | 111% | 109% | 107% | 110% |
